GC-B act – GC-B (human) receptor activation | AID 1920062 | P20594 | HEK293-GC-B cells, CNP EC30, cGMP TR-FRET; 0% at EC30 CNP, 100% saturating CNP | activation, % at 10 µM | 0.11% of 370,000 active;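 active = activation at 10 µM reaching about 35% in either raw or pattern-adjusted values, limit read from the data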
FAS-TE inh – blocks the thioesterase domain of human fatty acid synthase; recombinant FAS-TE, OMFH fluorogenic substrate, fluorescence endpoint; 0.67% of 360,000 active; inhibition, % at 15 µM; P49327;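 active = compounds whose normalised, plate-corrected inhibition of enzyme fluorescence in the single-dose primary screen is 50% or more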;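 note: 0% = DMSO with enzyme and 100% = substrate without enzyme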
aDG glyco up – alpha-DG glycosylation activation; Pro5-aDG cells, alpha-DG glycosylation AlphaScreen (IIH6); 0% Pro5, 100% B10-LARGE cell signal; activation, % at 10 µM; 0.22% of 360,000 active;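 active = activation of at least 8% versus controls, or a plate z-score of at least 8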;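 note: Pro5 are CHO cells carrying HIG-tagged alpha-DG that lacks glycosylation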
NPR1 activator – GC-A (human) enzyme activation; P16066; HEK293 GC-A cells, cGMP TR-FRET, EC30 ANP; 0% at EC30 ANP, 100% saturating ANP; activation, % at 10 µM; 0.14% of 370,000 active; AID 1671463; in the data active = activation above about 40%
FAS-TE inh conf – confirmation of human fatty acid synthase thioesterase inhibitors; AID 624325; recombinant FAS-TE, OMFH fluorogenic substrate, fluorescence; inhibition, % at 15 µM; 45% of 2,300 active; shares compounds with FAS-TE inh;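 active = compounds inhibiting the enzyme by at least 50% at 15 µM in any one of the replicates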;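 note: 0% = enzyme with DMSO only and 100% = wells lacking enzyme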
Active calls of the source: *; / = no result given. Sampled rows, rich in hits. Any-hit rate of the full collection: about 1.1%.

SMILES	GC-B act	FAS-TE inh	aDG glyco up	NPR1 activator	FAS-TE inh conf
Cc1ccc(-c2cc(C(F)F)n3ncc(C(=O)Nc4c(C)nn(Cc5ccccc5Cl)c4C)c3n2)cc1	-6	50*	1	-3	8
O=C(CC1C[C@H](C(=O)N2CCOCC2)[C@@]2(CCC3CCCC3)c3[nH]c4ccccc4c3CCN2C1=O)NCC12CC3CC(CC(C3)C1)C2 (stereo partly drawn)	2	89*	0	-7	34
N#CC1=C(N)Oc2cc(N)ccc2C1c1cccc(F)c1 (stereo not drawn)	-2	0	0	43*	/
Cc1ccc(CS(=O)(=O)Cc2ccc(C(=O)NCc3cccs3)o2)cc1	-1	-1	0	-4	/
CCCCOCCCNC(=O)C[C@H]1C[C@@]2(C(=O)OC)C(=C[C@H](COCc3ccccc3)O[C@@H]2C)N(CCc2ccc(OC)c(OC)c2)C1=O	10	/	/	2	/
Cc1cccc(Oc2cc(NC(=O)Cn3cnc([N+](=O)[O-])n3)cc([N+](=O)[O-])c2)c1	-2	59*	0	1	44
COc1ccc([N+](=O)[O-])cc1NC(=O)C(C)OC(=O)Cc1ccc(OC)c(OC)c1 (stereo not drawn)	2	8	0	4	/
Cc1nnc(SCC(=O)N2CC(=O)Nc3ccccc32)n1Cc1ccccc1	-1	-10	0	3	/
O=C(CCNC(=O)c1ccc([N+](=O)[O-])cc1)NCCc1ccccc1	-1	60*	0	2	46*
COc1ccc(Cn2ccc3ccc(-c4ccc5ccn(Cc6ccccc6F)c5c4)cc32)cc1	-4	/	/	3	/
CN(c1ccccc1)S(=O)(=O)c1ccc(NC(=O)c2nc(S(C)(=O)=O)ncc2Cl)cc1	38*	58*	0	49*	68*
CC(C)c1nnc(NC(=O)c2cccc(-n3cnnn3)c2)s1	-1	1	0	1	/
CC(C)CCNC(=O)C1CC(c2cccc([N+](=O)[O-])c2)=NO1 (stereo not drawn)	1	53*	0	1	59*
O=C(CC12CC3CC(CC(C3)C1)C2)NCC(=O)OCc1cc(=O)oc2ccc3ccccc3c12	-12	55*	0	-3	15
O=C(OCc1ccccc1F)c1cc([N+](=O)[O-])ccc1N1CCOCC1	1	32	0	0	/
O=C(CSc1ccccc1)NC1CCCCN(Cc2ccc(Cl)cc2)C1=O (stereo not drawn)	-1	/	/	0	/
O=C(NC1CCCCC1)N(c1ccccc1)c1nnc(-c2cccc([N+](=O)[O-])c2)s1	9	70*	0	-2	63*
O=C(Nc1cccc(F)c1)OCCCN1CCC2(CCC(c3ccccc3)CC2)C1 (stereo not drawn)	3	/	/	-11	/
COC(=O)[C@]1(Cc2ccccc2)N[C@H](CN(C)C(=O)Nc2ccc(C(F)(F)F)cc2)[C@@H]2C(=O)N(Cc3ccccc3)C(=O)[C@@H]21	-2	63*	0	-4	35
O=C(NNc1cccc([N+](=O)[O-])c1)/C(=C\c1cccnc1)NC(=O)c1ccccc1	5	66*	0	2	65*
Cc1ccc(C(=O)CN(CCC(=O)O)S(=O)(=O)c2ccc([N+](=O)[O-])cc2)cc1	6	62*	0	1	79*
CCN(C(=O)CC(C)C)c1nnc(Cn2nnc3ccccc32)s1	4	-1	3	4	/
COc1ccccc1/C=C(\NC(=O)c1ccc(OC)c(OC)c1)C(=O)Nc1cccc([N+](=O)[O-])c1	2	88*	0	-3	44*
COc1ccc(OC)c(N=c2oc3cc(O)ccc3cc2C(N)=O)c1	0	-7	0	56*	/
COc1ccc(S(=O)(=O)N2CCOCC2)cc1C(=O)Nc1ccc(N2CCCCCC2)cc1	-2	62*	0	-6	23
O=C(NC(=S)Nc1ccccc1)c1cc([N+](=O)[O-])ccc1N1CCOCC1	7	58*	0	5	51*
CC1(C)CC(=O)C=C(c2ccc(COC(=O)c3ccccc3)cc2)C1=O	3	64*	0	1	43*
Cc1cccc(NC(=O)c2nc[nH]c2C(=O)N[C@@H](CCCCNC(=O)OC(C)(C)C)C(=O)OC(C)(C)C)c1	0	90*	2	3	55*
